# Screening results from PubChem.
# Compounds with a hit are over-represented: about 5.4% of the library has one in this group of screens.
# JMJD2C inh: human JMJD2C demethylase inhibition | Q9H3R0 | GST-JMJD2C(1-420) H3K9me3 demethylation, DELFIA europium | inhibition, % at 2.35 µM | 0.069% of 330,000 active;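 active = more than half of a compound's replicate wells show inhibition beyond 50%, single wells judged on their own value; inconclusive = some, but no more than half, of replicates pass 50% inhibition; inactive = no replicate passes 50% inhibition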;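 also: signal counts dimethyl H3K9 product captured on neutravidin plate; 0% = median of DMSO wells and 100% = 0.3 times that DMSO median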
# Target sequence (Q9H3R0 1-420 limits assumed): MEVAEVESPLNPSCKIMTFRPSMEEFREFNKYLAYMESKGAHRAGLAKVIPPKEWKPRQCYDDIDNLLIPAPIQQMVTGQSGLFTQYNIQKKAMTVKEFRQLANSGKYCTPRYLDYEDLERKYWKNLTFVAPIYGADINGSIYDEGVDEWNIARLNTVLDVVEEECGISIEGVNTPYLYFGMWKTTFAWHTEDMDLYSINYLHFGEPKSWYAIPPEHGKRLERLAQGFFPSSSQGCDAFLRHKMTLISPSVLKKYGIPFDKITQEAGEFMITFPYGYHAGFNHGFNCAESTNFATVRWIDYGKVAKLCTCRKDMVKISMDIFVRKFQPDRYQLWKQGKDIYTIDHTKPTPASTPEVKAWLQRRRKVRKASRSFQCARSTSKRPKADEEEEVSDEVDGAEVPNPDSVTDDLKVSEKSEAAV
# ALR inh: human ALR oxidase inhibition via reduced H2O2 | purified ALR, DTT oxidation, H2O2 HRP-luminol luminescence | 3.8% of 290,000 active | P55789 | inhibition, % (test concentration not listed);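 active = mean replicate inhibition above about 79%, with every replicate also reaching it, limit read from the data; inconclusive = only one of the two criteria met; inactive = mean below limit and not every replicate reaching it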
# Target sequence (P55789 whole entry, looked up): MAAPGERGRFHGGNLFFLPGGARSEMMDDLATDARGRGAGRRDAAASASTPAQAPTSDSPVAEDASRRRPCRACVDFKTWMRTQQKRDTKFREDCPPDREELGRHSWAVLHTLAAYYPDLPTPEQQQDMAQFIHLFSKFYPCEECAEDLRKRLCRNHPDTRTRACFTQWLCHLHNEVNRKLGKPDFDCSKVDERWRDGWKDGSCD
# SMARCA2 activ: increases SMARCA2 function in MMTV reporter cells | 1% of 370,000 active | MG213 cells, MMTV-luciferase reporter, dexamethasone, overnight | activation, % at 9.1 µM; in the data active = activation above about 7.8%;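 also: 0% = vehicle wells and 100% = reference activator wells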
# beta cell repl: inducers of beta-cell replication in MIN6 cells; MIN6 cells proliferation, ATPlite luminescence, 48 h; cells starved in 0.2% serum; 100% = growth in 10% serum; proliferation, % at 10 µM; 0.29% of 330,000 active; AID 2380;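 active = compounds whose signal lies at least 3.5 SD above the mean of all wells on their plate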;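 also: 0% = DMSO-treated cells in low-serum medium and 100% = 10% serum control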
# Granule exo inh: blocks lytic granule exocytosis; TALL-104 LAMP-1 surface exposure, flow cytometry; cells stimulated with thapsigargin and PMA; inhibition, % at 10 µM; 0.66% of 360,000 active; AID 651702;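 active = inhibition above about 55%, limit read from the data; inconclusive = no clear call, values can overlap the other calls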
# PfM18AAP inh: PfM18AAP enzyme inhibition. recombinant PfM18AAP, H-Glu-NHMec fluorogenic cleavage. inhibition, % at 7.35 µM. AID 1822. 1.2% of 290,000 active;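 active = inhibition above the campaign mean inhibition over all tested compounds plus 3 SD, cut at about 28% in these data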;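 also: 0% = plate median of test compound wells and 100% = 2 mM ZnCl2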
# Starred values were filed as active, the others as inactive; ? = inconclusive; · = not tested or not shown.
SMILES,JMJD2C inh,ALR inh,SMARCA2 activ,beta cell repl,Granule exo inh,PfM18AAP inh
CCOC(=O)/C(=N/Nc1ccc(Br)cc1)N1CC(C)OC(C)C1 (configuration not stated),·,·,-2,·,0,·
Cc1c(OCc2nn[nH]n2)ccc2c3c(c(=O)oc12)CCCC3,-1,26,0,0,0,7
COCCN=c1scc(-c2cccs2)n1/N=C(\C)c1ccco1,-4,·,4,-4,3,-1
c1ccc(Nc2ccccc2Nc2ccccn2)nc1,15,89*,-1,1,-1,15
Nc1cccc(/C=C/c2ccncc2)c1,1,99*,-2,-1,2,0
O=C(NCc1ccco1)C(=O)NN=Cc1ccccc1O,·,·,0,·,·,·
Cc1ccc(NC(=S)NCCCN2CCOCC2)cc1C,4,98*,1,-3,8,-2
CCc1ccc2nc(N(CCCN(C)C)C(=O)c3ccc(S(=O)(=O)N4CCCC4)cc3)sc2c1,-5,-13,-3,-6,14,5
COC(=O)c1ccc(CSc2nc3ccc(Cl)cc3[nH]2)o1,-4,97*,-1,1,-3,-5
CCOC(=O)/C(C#N)=C/c1cc2ccccc2nc1Cl,9,8,2,-1,10,2
CC(C)(C)S(=O)N1C[C@H]2CC(=O)C=C2[C@@H]1CCO (some centres not stated),·,·,-4,·,·,·
Cc1ccc(-n2c(SCC(=O)c3ccccc3Cl)nnc2-c2cnccn2)cc1,·,·,6,·,·,·
COc1cccc(N/N=C/c2cccc(Br)c2O)c1,-3,99*,0,-5,-1,-2
Cc1[nH]c2ccccc2c1SCc1ccccc1,-11,99*,2,-5,11,8
COCCCNC(=S)N1CCN(c2ccccc2)CC1,1,97*,-1,-5,-2,6
CC1(C)OC(=O)C2(Cc3ccccc3N3CCCCC32)C(=O)O1 (configuration not stated),3,99*,-3,-1,1,29*
Cc1ccc(CCC(=O)Nc2ccc(Cl)cc2)o1,-7,13,5,-3,2,-6
CCN(CC)S(=O)(=O)c1cccc(-c2cn3cccnc3n2)c1,-1,99*,0,0,-2,5
C=CCN=C1NC(c2cccc(F)c2)C(C(=O)OC)=C(C)N1Cc1ccccc1C(F)(F)F (configuration not stated),·,·,-2,·,·,·
Oc1ccc(/C(Cc2ccc3ccccc3n2)=N\Nc2ccccc2)c(O)c1,8,98*,5,-6,6,2
CCCCOCCCNC(=O)C[C@H]1C[C@@]2(C(=O)OC)C(=C[C@H](COCc3ccccc3)O[C@@H]2C)N(CCc2ccc(OC)c(OC)c2)C1=O,·,·,-2,·,·,·
O=C(CC(SCCO)c1ccc2c(c1)OCO2)c1ccco1 (configuration not stated),-1,97*,4,-4,-2,8
Cc1ccsc1-c1nc(CSCC(=O)NCc2ccc3c(c2)OCO3)c(C)o1,-3,99*,0,-5,-2,9
CCCCN1CN2Cc3ccc(C)cc3C2CS1(=O)=O (configuration not stated),·,·,-3,·,·,·
COc1cccc(/C=N/NC(=O)CNC(=O)c2ccncc2)c1O,9,91*,-2,-1,10,14
SMILES,JMJD2C inh,ALR inh,SMARCA2 activ,beta cell repl,Granule exo inh,PfM18AAP inh
CCN1C(=O)/C(=C/c2cccs2)SC1=Nc1ccc(OC)cc1,4,-16,1,-2,-6,1
COC(=O)[C@@]12CCCCC3=C1N(CCC3)C(=O)[C@H]2CC(=O)N1CCSCC1,·,·,-2,·,·,·
NC(=O)c1ccc2c(=O)c(O)c(-c3cc(Cl)c(N)c(Cl)c3)[nH]c2c1,18,22,-1,-1,-17,51*
O=C(COC(=O)c1cccs1)Nc1nc(-c2ccccc2)cs1,7,88*,-1,-1,1,1
O=C(Nc1ccc(F)cc1)C(c1cccc(F)c1)N1CCN(C(=O)c2ccco2)CC1 (configuration not stated),·,·,2,·,10,·
Cc1ccc(NC(=O)c2sc3nc(C)nc(N4CCN(c5ccccn5)CC4)c3c2C)c(C)c1,-14,·,0,-4,-3,-14
COc1cc(/C=C/C(=O)OCC(=O)NC(=O)NC(C)C)ccc1O,4,99*,0,-1,-1,-16
COc1ccccc1-c1sc2ccccc2c1-c1ccc(OCCN2CCCCC2)cc1,·,·,·,·,30,·
COc1ccc(Br)cc1CN(C)CC(=O)NCCc1ccccc1,3,-5,-6,0,0,7
COC(C/C=C\C(=O)COCc1ccccc1)OC,6,·,·,-7,·,·
COC(=O)[C@]12C[C@H](CC(=O)N3CCCC3)C(=O)N(Cc3ccco3)C1=C[C@H](C(C)C)O[C@@H]2C1CC1,·,·,-3,·,·,·
COc1cccc(-n2nnc3c(=O)n(Cc4ccccc4F)cnc32)c1,92*,-2,-2,-2,-4,8
CCOc1ccccc1/C=N/n1c(COc2ccccc2)n[nH]c1=S,9,-11,2,1,19,31*
COc1ccc(/C=N/NC(=O)Cn2c(Cc3ccc(OC)c(OC)c3)nc3ccccc32)cc1OC,-12,-14,5,-2,-3,-5
COc1ccc(S(=O)(=O)N(Cc2cccs2)C2CCCC2)cc1,0,99*,1,-1,4,-6
CCOc1ccc2nc(SCC(=O)N3CCN(C(=O)c4ccco4)CC3)sc2c1,2,-5,1,4,15,2
O=C(Nc1cccc(-c2ccc(N3CCCCC3)nn2)c1)C(F)(F)F,-2,92*,-3,-7,-6,5
O=C(CNC(=S)NC(=O)c1ccccc1)c1ccccc1,3,79*,2,3,-1,5
Nn1nnc2ccccc21,6,7,-2,0,-2,·
CCN(CC)CCn1c2c(c(SCC(=O)Nc3cc(OC)cc(OC)c3)nc1=O)CCC2,-8,96*,-2,2,-5,·
Cc1cc2nc(CS)[nH]c2cc1C,-12,99*,0,-4,-13,4
Cc1onc(-c2ccccc2Cl)c1C(=O)Nc1cccc2cccnc12,1,0,-2,-7,51,3
CC1CCN(C(=O)CSc2nc3ccccc3s2)CC1,1,99*,7,-3,1,12
CN(c1ccc(C(=O)NCc2cccnc2)cc1)S(C)(=O)=O,·,-13,0,-3,18,-7
O=C1N2CCc3ccccc3C2CS(=O)(=O)N1Cc1ccc(F)cc1 (configuration not stated),·,·,-1,·,·,·
O=C(Nc1ccccc1)N1CCc2ccccc2C1,5,2,8,-2,-1,-12
COc1cc(/C=C(\C#N)C(=O)NCC2CCCO2)ccc1OCC(=O)O (configuration not stated),19,2,-1,7,3,3
